Out of some 360,000 compounds screened, about 17,000 (4.7%) were called active. Not shown: some 5% with an inconclusive outcome. Cut-off read from the data, not from the text of the source: active = activity change below about -50%; inconclusive = mostly about -30% to -49%; inactive = weaker than that. The sample as a whole holds a higher share of actives than the screen did.
Assay: qHTS for Inhibitors of Inflammasome Signaling: IL-1-beta AlphaLISA Primary Screen
Settings: THP-1 LPS/ATP IL-1B secretion, 16 h; at 57.5 µM, active compounds read low
Procedure, shortened: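 THP-1 cells pretreated 1 hr with compounds (up to 57.5 uM final), then stimulated with LPS (250 ng/mL final) plus ATP (1.25 mM final); secreted IL-1B measured by AlphaLISA after 16 hr, decreased signal indicating inhibition.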
% is set by controls: 0 for no effect and ±100 for the full control effect.

Activity change, inactive:
Cc1ccc(C(=O)CSc2ccccc2C(=O)O)cc1 5.18%, O=S(=O)(/N=C(/Nc1ccccc1)c1ccccc1)c1cccs1 -18.2%, O=[N+]([O-])c1ccc(COc2ccccc2CN2CCOCC2)cc1 -17.6%, CCN1CCN(CCNC(=O)c2ccc3c(c2)NC(=O)/C(=C\c2cccc(Cl)c2)S3)CC1 12.3%, O=C(O)c1ccc([N+](=O)[O-])cc1Sc1ccsc1 4.28%, OC[C@@H]1CN(C2CCCC2)C[C@H](n2cnc3c(NC4CCC4)ncnc32)O1 5.5%, O=C(O)Cc1ccc(NC(=O)Nc2cccc3ccccc23)cc1 11.3%, O=C(Cc1ccc(-c2ccccc2)cc1)NC(c1ccccc1)c1ccccc1 18.8%, COC(=O)[C@]12CCCCC=C1N(Cc1ccccc1)C(=O)[C@H](CC(=O)NCc1ccc(C)o1)C2 42.5%, O=C1CCN(CCc2ccccc2)CCN1CCOc1ccccc1 23.9%, CN(CCCNC(=O)CN1C(=O)CC(C)(C)S(=O)(=O)c2ccccc21)C1CCCCC1 0%, CC(C)(C)CC(=O)Nc1nnc(SCC(=O)NCc2cccs2)s1 -5.2%, COc1ccc(NS(=O)(=O)c2ccc(N3CCOCC3)c(NC(=O)/C=C/C(=O)O)c2)cc1 12.3%, CC(OC(=O)CNC(=O)c1ccco1)C(=O)Nc1ccc(Cl)cn1 (stereo unspecified) 12.3%, O=C(COC(=O)c1cnc(Cl)c(Cl)c1)NCc1ccco1 10%, C=CCOc1c(Br)cc(/C=N\n2nnnc2N)cc1OC 0%, CCOC(=O)N1CCC(NC(=O)Cn2cc3c(n2)CCCCC3)CC1 2.25%, COc1ccc(S(=O)(=O)N2CCOCC2)cc1NC(=O)COc1ccccc1 6.58%, CNC(=O)C[C@H]1C(=O)N(Cc2ccccc2)C[C@@H]1CSC -8.27%, COc1ccc(C(C(O)C(=O)c2c[nH]c3ccccc23)N2CCN(c3ccccc3)CC2)cc1 (stereo unspecified) 14.4%, O=C(Nc1c(Br)cc2c(c1Br)Cc1cc([N+](=O)[O-])ccc1-2)C(Cl)Cl 39%, NNc1cccc(C=Cc2ccccc2)cc1=O -13.4%, COC(=O)c1ccc(C2C(Oc3ccccc3C)C(=O)N2CCc2ccc(OC)c(OC)c2)cc1 (stereo unspecified) -21.3%, CCOC(=O)[C@]12CCCC=C1N(Cc1cccc3ccccc13)C(=O)[C@H](CC(=O)NCC13CC4CC(CC(C4)C1)C3)C2 -26.5%, O=C1c2ccncc2C(=O)N1C1CCCCC1 -1.14%, OC[C@@H]1CN(Cc2ccc3c(c2)OCO3)C[C@H](n2cnc3c(NCc4ccco4)ncnc32)O1 0.259%, COc1cccc2cc(-c3cc(=O)oc4cc(C)c(O)cc34)oc12 0.212%, Cc1onc(C(=O)NCc2ccc(F)cc2)c1[N+](=O)[O-] 10%, CCn1nc(C)c(/C=N/NC(=O)Cc2ccc(Cl)cc2)c1C 14.8%, Cc1ccnc(NC(=O)c2ccoc2C)c1 -8.69%, Cc1cc2c3ccccc3[nH]c(=O)n2n1 -25.1%, COc1ccc(NC(=O)CSc2nnc(-c3ccccc3F)n2C2CC2)cc1S(N)(=O)=O 15.5%, Cc1sc2ccccc2c1CNC[C@H]1O[C@@H](n2ccc(=O)[nH]c2=O)[C@H](O)[C@@H]1O -9.54%, O=C(c1cc(COc2ccc(F)c(F)c2)on1)N1CCOCC1 -28.7%, Cc1ccccc1CS(=O)(=O)CC1(O)CCN(C(=O)c2cccc(C(F)(F)F)c2)CC1 9.6%, S=C(Nc1cccc(Cl)c1)Nc1ccc2c(c1)OCCO2 -23.6%, CCOC(=O)c1[nH]ncc1CN1CCCC(C(=O)c2ccc(OC)cc2C)C1 (stereo unspecified) 0%, O=C(NCCOc1ccccc1)c1ccccc1F -17.7%, CCN1CCN(C(=O)C2CCN(S(=O)(=O)c3cc(Cl)ccc3Cl)CC2)CC1 24.2%, CCc1nc2c(OCCOc3ccc(F)cc3)cccn2c1N(C)C(=O)c1ccccc1F -11.7%, Nc1nc2c(ncn2[C@@H]2O[C@H](CNCc3ccc(OCCCN4CCOCC4)cc3)[C@@H](O)[C@H]2O)c(=O)[nH]1 16.8%, COc1ccc(C(=O)N2CCCCC2c2cc(C(=O)Nc3ccc(F)c(Cl)c3)no2)cc1 (stereo unspecified) -4.59%, COC(=O)c1c(C)oc(C)c1S(=O)(=O)Nc1ccc(C(C)C)cc1 5.75%, CCOc1c2ccc(C(=O)NCc3ccc4c(c3)OCO4)cc2nn1C -4.17%, Cc1noc(C)c1COC(=O)c1cc2ccccc2cc1O -1.49%

Activity change, active:
O=C(CSc1nc(C2CC2)nc2ccccc12)Nc1ccc2c(c1)OCCO2 -71.5%, N#CCSc1nc2ccc(N3CCOCC3)cc2c(=O)n1CCc1ccccc1 -50.9%, C#CCOCCOCCOCCNc1nc(N2CCN(C(=O)CCCCCCCCCCNC(=O)Cn3cc(CCCCCN)nn3)CC2)nc(N2CCN(C(=O)CCCCCCCCCCNC(=O)[C@H](CO)n3cc(CCCSC)nn3)CC2)n1 -72.1%, CCN(CC)CCn1c2c(c(SCC(=O)Nc3nc4ccccc4s3)nc1=O)CCCC2 -96.2%, CC(=O)c1ccc(-c2cnc3c(NC=O)cc(-c4cccc(NS(C)(=O)=O)c4)cn23)cc1 -68.2%, CCCCCCCCCCOC(=O)Cn1c(COc2ccc(C)cc2)[n+](C)c2ccccc21 -90.4%, O=C(CN1CCCCCC1)N1c2ccccc2Sc2ccc(C(F)(F)F)cc21 -60%, CS/C(=C\[N+](=O)[O-])Nc1ccc(C)cc1 -131%, CCC(=O)Nc1nc2ccccc2n1Cc1ccccc1C -56%, CCN1/C(=C/c2ccc3ccc(C)cc3[n+]2CC)Sc2ccccc21 -101%, Cc1ccc(OCC(=O)Nc2ccc(N3CCN(C(=O)c4ccco4)CC3)cc2)c(C)c1 -61.6%
